The other results are listed elsewhere or left out. Calls of active or inactive are those of the source. How the calls were made is not given here.
Assay: GFP fluorescence inhibitors and quenchers, dose response, artefact control for Rin1-Abl interaction inhibitor project, biochemical (AID 602182);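 further: ABL1-eGFP fusion protein alone without its RIN1 binding partner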
Details: GFP fluorescence interference/quenching counterscreen

Q: For `Nc1cc(=O)c2[nH]cnc2[nH]1`, which IC50 is on record?
A: Its IC50 is > 67.7 µM (inactive).

Q: For `CN(Cc1c(F)cccc1Cl)C(=O)CNC(=O)c1ccc2c(c1)OCO2`, which IC50 is on record?
A: The IC50 was > 67.6 µM (inactive).

Q: Which IC50 does the source give for `CCOC(=O)N1CCN(C(=O)C2CCN(c3ncnc4c3sc3cccc(F)c34)CC2)CC1` here?
A: The IC50 was > 67.6 µM (inactive).

Q: With `Cc1ccccc1CN1C[C@@H]2C[C@@H](c3ccc4nsnc4c3)N3CCC[C@@]23C1=O` as the molecule, how does the IC50 read?
A: The IC50 was > 67.5 µM (inactive).

Q: With `CC(OC(=O)c1ccccc1NCCO)C(=O)Nc1ccnn1C(C)C` (stereo not drawn) as the molecule, how does the IC50 read?
A: Its IC50 is > 67.5 µM (inactive).

Q: For `C[C@@H]1CN([C@H](C)CO)S(=O)(=O)c2ccc(C#C[C@@H](C)O)cc2O[C@@H]1CN(C)Cc1ccc(-c2ccccc2)cc1`, which IC50 is on record?
A: Its IC50 is > 67.5 µM (inactive).

Q: For `CN(C(=O)c1ccc(NC(=O)Cc2cccc(NC(=O)C3CCN(C(=O)c4ccccc4)CC3)c2)cc1)C1CC1`, which IC50 is on record?
A: Its IC50 is > 67.6 µM (inactive).

Q: Which IC50 does the source give for `C=CCn1c2ccccc2c2nnc(SCc3[nH]c(=O)[nH]c3C(=O)CCCCC(=O)OCC)nc21` here?
A: Its IC50 is > 67.5 µM (inactive).

From PubChem BioAssay AID602182 (The Scripps Research Institute Molecular Screening Center, 2012)
